Source: PubChem
A selection: hits, their analogues and other compounds. The true share with any hit is near 4.1%.
p-CIP stab down: p/CIP-EGFP fusion destabilizers, primary screen, fluorescence, F442A cells; Q05BA5; 16 h; decrease of EGFP signal, % at 10 µM; hit rate 0.01% among 290,000; AID 1984, 2009;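 active = EGFP signal decrease of at least 30% at 10 µM or well 3 SD below plate mean, unless failing retest; inactive = the rest, including hits failing retest or dose response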
FAS-TE inh: FAS thioesterase domain inhibitors, primary screen, biochemical, fluorescence intensity, uHTS | Fatty acid synthase (Homo sapiens), P49327 | recombinant FAS-TE, OMFH fluorogenic substrate, fluorescence endpoint | inhibition, % at 15 µM | hit rate 0.67% among 360,000 | AID 602261, 2012;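 active = compounds whose normalised, plate-corrected inhibition of enzyme fluorescence in the single-dose primary screen is 50% or more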
NR3A LBD binder: binders of NR3A ligand-binding domain, primary screen, biophysical, differential scanning fluorimetry, uHTS. NR3A LBD differential scanning fluorimetry, Tm shift; 0% = protein alone, 100% = glycine-bound protein. Tm shift relative to glycine control, % at 25 µM. hit rate 2.5% among 340,000. AID 1259313, 2017;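 active = melting temperature shift of at least 10% of the positive control shift, at one fixed dose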
MPTP inh: mitochondrial permeability transition pore inhibitors, primary screen, biochemical, isolated mouse mitochondria, absorbance; Ca2+ swelling absorbance, 30 min; inhibition, % at 10 µM; hit rate 1.4% among 360,000;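 active = inhibition of 50% or more, scaled per plate between neutral and stimulator controls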
MIN6 prolif: inducers of MIN6 beta-cell proliferation, primary screen, ATP luminescence, uHTS; proliferation, % at 10 µM; MIN6 cells proliferation, ATPlite luminescence, 48 h; cells starved in 0.2% serum; 100% = growth in 10% serum; hit rate 0.29% among 330,000;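 active = compounds whose signal lies at least 3.5 SD above the mean of all wells on their plate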
A number is an active result; i = inactive; nt = not tested or not shown.

SMILES	p-CIP stab down	FAS-TE inh	NR3A LBD binder	MPTP inh	MIN6 prolif
Cc1ncsc1C(=O)Nc1cccc(C(F)(F)F)c1	i	i	27	i	i
O=C(Nc1ccc(N=Nc2ccccc2)cc1)c1ccccc1Cl	i	i	14.6	i	i
COc1ccc(-c2cc3ccc(OC)cc3cn2)cc1	nt	i	40.9	i	i
Cc1ccc(NC(=O)c2sc3ncn(CC(=O)N4CCN(c5ccccn5)CC4)c(=O)c3c2C)cc1Cl	i	i	14	i	i
COc1cc(/C=C(\C#N)c2ccccn2)ccc1OCc1ccc(Cl)cc1	i	i	13.6	i	i
O=S1(=O)CC(N2CCCC2)CN1Cc1cn(Cc2ccc(Cl)cc2)nn1 (stereo not given)	nt	i	nt	i	nt
CCOC(=O)C1(C)CCCN(C(=O)c2cccc(OC(F)(F)F)c2)C1 (stereo not given)	nt	i	nt	i	nt
Cc1cc(-n2c(SCC(=O)Nc3ccc(Br)cc3)nc3n[nH]c(C)c3c2=N)ccc1Cl	i	i	20	i	i
CCN(CC)CCNC(=O)c1ccc2c(c1)NC(=O)c1ccccc1S2	i	i	i	i	i
Cc1cc(-c2nc3cc(F)ccc3s2)ccc1N	nt	i	13	i	nt
COc1ccc(-c2oc3ccccc3c2C(=O)OCc2ccccc2OC)cc1	i	i	17	i	i
CCOC(=O)/C(C#N)=C1\Nc2ccccc2N=C1N(CC(C)C)CC(C)C	i	i	i	i	i
COc1cc(/C=N/Nc2nc(Nc3ccccc3)nc(N3CCCCC3)n2)ccc1OCC(=O)O	i	i	i	i	i
O=[N+]([O-])c1ccc(N/N=C/c2c[nH]c3ccccc23)c(S(=O)(=O)Nc2ccc(Cl)cc2)c1	i	i	513	i	i
COc1ccc(CCC(N)=O)cc1OC	i	i	i	i	i
CC(=O)NC(=S)Nc1cccc([N+](=O)[O-])c1	i	i	i	i	i
COc1ccc(C(CNC(=O)c2cccc(S(=O)(=O)Nc3ccc(F)cc3)c2)N2CCOCC2)cc1 (stereo not given)	nt	i	i	i	nt
COc1cc(C(=S)N2CCCC2)ccc1OS(=O)(=O)c1ccc(NC(C)=O)cc1	i	i	20	i	i
COC(=O)C1=CN(c2ccc(OC)cc2OC)C(N)=C(C#N)C1c1ccccc1F (stereo not given)	nt	nt	nt	i	nt
Cc1ccc(S(=O)(=O)N2C(c3ccccc3)CC(=O)C3CN(S(=O)(=O)c4ccc(Cl)cc4)C(c4ccccc4)CC32)cc1 (stereo not given)	nt	nt	nt	i	nt
Nc1nonc1-n1nnc(C(=O)N/N=C/c2ccco2)c1CSc1ccccc1	i	i	27	i	i
COc1ccc(NC(=O)c2ccc(NC(=O)c3cccs3)cc2)cc1	i	i	26	i	i
O=C1C=C(c2cccc(Cl)c2O)C[C@@H](c2ccc(Cl)cc2)C1	nt	i	i	i	i
COc1ccc(/C=C2\C(=O)N(c3c(Cl)cc(Cl)cc3Cl)N=C2NC(=O)c2cccc([N+](=O)[O-])c2)cc1	i	i	13	i	nt
CCCCCCC1C(C#N)=C(N)OC2=C1C(=O)CC(C)(C)C2 (stereo not given)	i	i	43.7	i	i
SMILES	p-CIP stab down	FAS-TE inh	NR3A LBD binder	MPTP inh	MIN6 prolif
CC(=O)Nc1cccc(C(=O)OC2CCOC2=O)c1 (stereo not given)	i	i	i	i	i
Cc1ccccc1NC(=O)c1cccc(N2C(=O)C3CCCCC3C2=O)c1 (stereo not given)	i	i	i	i	i
Nc1nonc1-n1nnc(C(=O)N/N=C/c2ccc(OCc3ccccc3F)cc2)c1CNc1ccccc1	i	i	34	i	i
CC(=O)NCCc1ccc(C(=O)CSc2nnc(C3CC3)n2C2CC2)cc1	nt	i	i	i	i
C=CCCC(=O)Nc1nc(C)c(-c2csc(Nc3ccc(Cl)cc3Cl)n2)s1	i	i	12	i	i
CCCc1c(C)c2ccc(OCC(C)=O)cc2oc1=O	i	i	12	i	i
NS(=O)(=O)c1ccc(NC(=O)COC(=O)c2cn(-c3ccccc3)nc2-c2ccccc2)cc1	i	i	21.7	i	i
O=C(COc1ncnc2cc([N+](=O)[O-])ccc12)NCCc1ccc(Cl)cc1	i	i	i	i	i
Cc1cccc(NC(=O)CSc2nnc(NC(=O)C3CC3)s2)c1C	i	i	i	i	i
Cc1cccc(C)c1NC(=O)COC(=O)c1cc(S(=O)(=O)Nc2ccc(Cl)cc2)ccc1O	nt	i	i	i	i
